This passage reports binding signal results from publication PMC7862700, “An all-to-all approach to the identification of sequence-specific readers for epigenetic DNA modifications on cytosine”.

Common to all, as to test: DAPPL (digital affinity profiling via proximity ligation, sequencing); 10 mM Tris-HCl pH 7.5, 50 mM NaCl, 1 mM DTT, 4% glycerol, room temperature, 30 min; GST-TFs on glutathione beads, 16-mer random dsDNA library, 0.1% formaldehyde crosslink after washing; high values mean tight binding
Assay [1] has as its target T1, FLI1 (Homo sapiens, UniProt Q01543 1-452).
T1 sequence: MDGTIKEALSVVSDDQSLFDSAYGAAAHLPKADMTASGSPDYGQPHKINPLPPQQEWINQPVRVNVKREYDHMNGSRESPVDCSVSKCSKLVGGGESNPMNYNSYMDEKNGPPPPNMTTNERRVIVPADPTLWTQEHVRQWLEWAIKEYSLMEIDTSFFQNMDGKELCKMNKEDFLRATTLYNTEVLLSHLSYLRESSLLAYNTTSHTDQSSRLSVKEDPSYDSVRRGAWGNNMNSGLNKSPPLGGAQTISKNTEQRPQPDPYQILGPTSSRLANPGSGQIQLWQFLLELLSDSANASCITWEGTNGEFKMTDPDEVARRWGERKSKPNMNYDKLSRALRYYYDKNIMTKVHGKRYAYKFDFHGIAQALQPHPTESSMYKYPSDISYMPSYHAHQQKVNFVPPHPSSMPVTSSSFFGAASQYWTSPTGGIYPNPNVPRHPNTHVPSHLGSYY
To be noted: protein: recombinant; tags: N-terminal GST; dsDNA, one strand shown. The method, boiled down: (§1)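 Binding signal is each hexamer's read frequency for a factor divided by its frequency in the tag-only sample. The factors were GST-fused human transcription factors from yeast, captured on glutathione beads, DNA-barcoded and pooled with that sample. Pools were incubated with 200 nmole of a random double-stranded 16-mer DNA library in Tris/NaCl/DTT/glycerol buffer at room temperature for 30 min, then washed, crosslinked with 0.1% formaldehyde, proximity-ligated with BsaI/T4 ligase (1 h, 37 °C), PCR-amplified and sequenced on an Illumina NextSeq500.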

In assay [2] the target is T2, ELK1 (Homo sapiens, UniProt P19419 1-428).
T2 sequence: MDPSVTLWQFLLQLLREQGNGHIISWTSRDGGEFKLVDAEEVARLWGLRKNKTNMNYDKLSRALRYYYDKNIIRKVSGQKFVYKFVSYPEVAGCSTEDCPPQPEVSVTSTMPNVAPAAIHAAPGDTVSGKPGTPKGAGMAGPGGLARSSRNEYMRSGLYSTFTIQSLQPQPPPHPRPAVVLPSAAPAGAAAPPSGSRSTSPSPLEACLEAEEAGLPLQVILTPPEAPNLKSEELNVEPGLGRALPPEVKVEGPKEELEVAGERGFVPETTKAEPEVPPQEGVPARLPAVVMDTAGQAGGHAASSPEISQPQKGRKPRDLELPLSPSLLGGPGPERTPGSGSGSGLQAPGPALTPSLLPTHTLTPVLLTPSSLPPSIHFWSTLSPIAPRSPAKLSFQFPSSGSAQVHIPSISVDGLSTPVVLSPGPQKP
The note with it: protein: recombinant; tags: N-terminal GST; dsDNA, one strand shown. The method, boiled down: as §1

For assay [3], the target named is T3, GABPA (Homo sapiens, UniProt Q06546 1-454).
T3 sequence: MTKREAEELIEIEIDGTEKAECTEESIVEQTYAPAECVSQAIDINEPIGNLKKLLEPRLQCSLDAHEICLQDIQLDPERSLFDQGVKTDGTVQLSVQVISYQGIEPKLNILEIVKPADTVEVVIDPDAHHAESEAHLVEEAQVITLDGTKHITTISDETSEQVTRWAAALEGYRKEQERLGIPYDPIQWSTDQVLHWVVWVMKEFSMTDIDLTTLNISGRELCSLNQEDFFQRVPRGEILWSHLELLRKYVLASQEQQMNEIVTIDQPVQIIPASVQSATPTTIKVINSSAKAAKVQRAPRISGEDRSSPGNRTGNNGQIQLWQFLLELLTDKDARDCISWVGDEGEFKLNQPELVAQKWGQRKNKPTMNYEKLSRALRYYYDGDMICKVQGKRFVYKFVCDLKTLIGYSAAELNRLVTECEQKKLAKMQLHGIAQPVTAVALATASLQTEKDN
To be noted: protein: recombinant; tags: N-terminal GST; dsDNA, one strand shown. The method, boiled down:
as §1

Assay [4] deals with T4, ERG (Homo sapiens, UniProt P11308 1-479).
T4 sequence: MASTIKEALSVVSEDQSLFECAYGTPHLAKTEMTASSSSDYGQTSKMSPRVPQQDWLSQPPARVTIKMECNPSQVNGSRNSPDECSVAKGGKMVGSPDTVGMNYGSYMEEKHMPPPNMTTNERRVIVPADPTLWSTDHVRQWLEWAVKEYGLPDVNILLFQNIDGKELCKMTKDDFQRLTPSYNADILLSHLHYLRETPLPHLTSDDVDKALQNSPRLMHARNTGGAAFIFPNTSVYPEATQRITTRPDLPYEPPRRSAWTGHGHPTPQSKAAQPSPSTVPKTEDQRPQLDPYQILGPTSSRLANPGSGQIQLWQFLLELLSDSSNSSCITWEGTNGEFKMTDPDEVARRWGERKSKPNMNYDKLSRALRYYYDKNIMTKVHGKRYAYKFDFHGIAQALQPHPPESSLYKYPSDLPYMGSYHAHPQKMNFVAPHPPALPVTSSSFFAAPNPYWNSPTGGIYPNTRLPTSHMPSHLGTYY
The note with it: protein: recombinant; tags: N-terminal GST; dsDNA, one strand shown. The method in brief: as §1

Assay [5] deals with ELF1 (Homo sapiens, UniProt P32519 1-619). To be noted: protein: recombinant; tags: N-terminal GST; dsDNA, one strand shown. The method in brief: as §1
ELF1, sequence (P32519 whole entry): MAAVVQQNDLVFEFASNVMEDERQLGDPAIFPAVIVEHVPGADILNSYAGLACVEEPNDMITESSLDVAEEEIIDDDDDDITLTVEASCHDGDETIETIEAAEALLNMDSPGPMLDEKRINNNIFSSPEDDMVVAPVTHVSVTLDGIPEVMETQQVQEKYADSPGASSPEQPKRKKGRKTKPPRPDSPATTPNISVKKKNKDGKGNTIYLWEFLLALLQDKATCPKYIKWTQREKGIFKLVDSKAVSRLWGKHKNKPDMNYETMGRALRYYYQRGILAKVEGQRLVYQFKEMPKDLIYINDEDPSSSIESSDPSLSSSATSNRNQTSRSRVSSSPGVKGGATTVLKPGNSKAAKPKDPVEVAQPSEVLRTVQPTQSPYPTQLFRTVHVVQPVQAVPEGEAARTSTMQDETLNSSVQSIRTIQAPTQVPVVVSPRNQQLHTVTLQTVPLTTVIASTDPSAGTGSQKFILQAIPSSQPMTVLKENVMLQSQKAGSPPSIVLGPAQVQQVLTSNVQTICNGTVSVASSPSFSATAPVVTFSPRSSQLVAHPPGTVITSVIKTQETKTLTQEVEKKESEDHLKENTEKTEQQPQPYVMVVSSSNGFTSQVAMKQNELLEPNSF
Assay [6] has as its target T5, EHF (Homo sapiens, UniProt Q9NZC4 1-300).
T5 sequence: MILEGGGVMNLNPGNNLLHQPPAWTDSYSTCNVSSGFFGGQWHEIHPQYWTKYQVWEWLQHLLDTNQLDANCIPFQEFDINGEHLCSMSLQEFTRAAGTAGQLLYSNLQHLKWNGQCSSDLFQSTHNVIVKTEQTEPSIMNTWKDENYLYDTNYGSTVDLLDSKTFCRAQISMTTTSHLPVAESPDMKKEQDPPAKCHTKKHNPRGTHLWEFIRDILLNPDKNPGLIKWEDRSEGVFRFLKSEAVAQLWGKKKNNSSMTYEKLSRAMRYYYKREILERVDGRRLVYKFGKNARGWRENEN
The note with it: protein: recombinant; tags: N-terminal GST; dsDNA, one strand shown. The method, boiled down:
as §1

Assay [7] addresses SPI1 (Homo sapiens, UniProt P17947 1-270). The note with it: protein: recombinant; tags: N-terminal GST; dsDNA, one strand shown. The method in brief:
as §1

Assay [8] has as its target SPIB (Homo sapiens, UniProt Q01892 1-262). The note with it: protein: recombinant; tags: N-terminal GST; dsDNA, one strand shown. The method, boiled down:
as §1

Assay [9] has as its target T6, ELK3 (Homo sapiens, UniProt P41970 1-407).
T6 sequence: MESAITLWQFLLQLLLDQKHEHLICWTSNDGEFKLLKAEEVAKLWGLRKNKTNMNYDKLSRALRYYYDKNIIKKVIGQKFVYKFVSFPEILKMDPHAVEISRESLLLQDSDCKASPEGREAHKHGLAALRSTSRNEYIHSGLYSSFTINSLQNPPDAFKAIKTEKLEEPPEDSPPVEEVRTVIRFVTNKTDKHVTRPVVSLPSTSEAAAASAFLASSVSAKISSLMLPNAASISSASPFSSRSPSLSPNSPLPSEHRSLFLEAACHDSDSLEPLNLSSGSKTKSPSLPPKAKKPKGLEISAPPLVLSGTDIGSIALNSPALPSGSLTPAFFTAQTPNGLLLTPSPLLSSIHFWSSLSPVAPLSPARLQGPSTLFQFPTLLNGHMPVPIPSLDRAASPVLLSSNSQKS
The note with it: protein: recombinant; tags: N-terminal GST; dsDNA, one strand shown. The method, boiled down:
as §1

Assay [10] deals with T7, FEV (Homo sapiens, UniProt Q99581 1-238).
T7 sequence: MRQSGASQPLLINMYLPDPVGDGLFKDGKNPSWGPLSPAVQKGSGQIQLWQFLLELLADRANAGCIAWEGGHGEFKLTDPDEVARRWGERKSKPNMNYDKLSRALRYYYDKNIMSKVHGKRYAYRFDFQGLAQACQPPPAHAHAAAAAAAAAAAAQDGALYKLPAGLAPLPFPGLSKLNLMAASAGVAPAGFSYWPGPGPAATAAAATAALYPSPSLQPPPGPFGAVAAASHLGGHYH
The note with it: protein: recombinant; tags: N-terminal GST; dsDNA, one strand shown. The method in brief:
as §1

For assay [11], the target named is ETV5 (Homo sapiens, UniProt P41161 1-510). The note with it: protein: recombinant; tags: N-terminal GST; dsDNA, one strand shown. The method in brief: as §1
ETV5, sequence (P41161 whole entry): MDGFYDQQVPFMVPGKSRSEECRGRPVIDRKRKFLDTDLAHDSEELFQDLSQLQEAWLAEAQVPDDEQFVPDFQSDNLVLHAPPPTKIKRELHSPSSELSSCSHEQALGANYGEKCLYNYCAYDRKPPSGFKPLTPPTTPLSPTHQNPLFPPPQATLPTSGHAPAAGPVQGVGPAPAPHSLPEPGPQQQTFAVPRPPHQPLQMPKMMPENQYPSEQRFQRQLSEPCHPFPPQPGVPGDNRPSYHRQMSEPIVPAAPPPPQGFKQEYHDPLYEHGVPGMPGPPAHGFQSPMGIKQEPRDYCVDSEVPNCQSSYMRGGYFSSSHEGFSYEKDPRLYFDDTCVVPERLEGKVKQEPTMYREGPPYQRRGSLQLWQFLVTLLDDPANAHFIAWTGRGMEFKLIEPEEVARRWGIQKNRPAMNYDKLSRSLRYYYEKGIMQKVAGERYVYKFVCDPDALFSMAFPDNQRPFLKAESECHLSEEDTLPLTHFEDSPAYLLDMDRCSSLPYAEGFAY
Assay [12] deals with HSF1 (Homo sapiens, UniProt Q00613 1-529). The note with it: protein: recombinant; tags: N-terminal GST; chain copies: 3; dsDNA, one strand shown. The method in brief: as §1
HSF1, sequence (Q00613 whole entry): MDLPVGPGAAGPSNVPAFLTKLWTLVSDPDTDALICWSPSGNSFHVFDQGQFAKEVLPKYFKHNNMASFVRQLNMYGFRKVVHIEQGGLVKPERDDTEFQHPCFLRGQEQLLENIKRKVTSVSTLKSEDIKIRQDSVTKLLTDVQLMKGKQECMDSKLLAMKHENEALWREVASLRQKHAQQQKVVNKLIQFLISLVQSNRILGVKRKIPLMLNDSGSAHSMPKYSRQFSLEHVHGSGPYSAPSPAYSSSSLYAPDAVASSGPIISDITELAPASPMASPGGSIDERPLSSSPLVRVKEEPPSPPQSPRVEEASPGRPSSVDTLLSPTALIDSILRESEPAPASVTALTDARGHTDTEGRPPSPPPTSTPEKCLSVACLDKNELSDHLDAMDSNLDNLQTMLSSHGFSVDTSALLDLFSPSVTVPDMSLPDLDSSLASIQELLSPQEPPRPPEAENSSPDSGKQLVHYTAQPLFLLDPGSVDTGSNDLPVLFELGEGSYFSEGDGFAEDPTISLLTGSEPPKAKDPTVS
Assay [13] has as its target T8, SPIC (Homo sapiens, UniProt Q8N5J4 1-248).
T8 sequence: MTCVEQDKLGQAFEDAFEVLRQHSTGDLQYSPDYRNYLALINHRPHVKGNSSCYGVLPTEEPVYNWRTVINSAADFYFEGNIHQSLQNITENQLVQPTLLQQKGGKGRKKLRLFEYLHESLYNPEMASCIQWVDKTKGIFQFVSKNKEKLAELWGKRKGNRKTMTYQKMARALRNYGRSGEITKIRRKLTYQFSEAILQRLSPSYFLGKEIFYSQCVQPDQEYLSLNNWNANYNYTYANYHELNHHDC
To be noted: protein: recombinant; tags: N-terminal GST; dsDNA, one strand shown. The method, boiled down: as §1

In assay [14] the target is ELF4 (Homo sapiens, UniProt Q99607 1-663). The note with it: protein: recombinant; tags: N-terminal GST; dsDNA, one strand shown. The method in brief:
as §1

Assay [15] addresses T9, ELK4 (Homo sapiens, UniProt P28324-2 1-405).
T9 sequence: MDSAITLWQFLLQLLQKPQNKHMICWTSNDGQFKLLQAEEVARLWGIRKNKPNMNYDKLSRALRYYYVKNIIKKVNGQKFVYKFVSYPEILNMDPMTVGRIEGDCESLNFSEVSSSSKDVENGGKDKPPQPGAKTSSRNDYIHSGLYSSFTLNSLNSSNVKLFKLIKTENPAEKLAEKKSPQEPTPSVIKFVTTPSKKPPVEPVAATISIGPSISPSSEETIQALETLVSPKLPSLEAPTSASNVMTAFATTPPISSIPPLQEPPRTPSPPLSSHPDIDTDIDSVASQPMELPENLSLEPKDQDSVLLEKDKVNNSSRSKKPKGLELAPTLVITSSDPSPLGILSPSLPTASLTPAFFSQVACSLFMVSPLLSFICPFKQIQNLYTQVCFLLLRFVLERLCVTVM
The note with it: protein: recombinant; tags: N-terminal GST; dsDNA, one strand shown. The method, boiled down: as §1

For assay [16], the target named is T10, ETV2 (Homo sapiens, UniProt O00321 1-342).
T10 sequence: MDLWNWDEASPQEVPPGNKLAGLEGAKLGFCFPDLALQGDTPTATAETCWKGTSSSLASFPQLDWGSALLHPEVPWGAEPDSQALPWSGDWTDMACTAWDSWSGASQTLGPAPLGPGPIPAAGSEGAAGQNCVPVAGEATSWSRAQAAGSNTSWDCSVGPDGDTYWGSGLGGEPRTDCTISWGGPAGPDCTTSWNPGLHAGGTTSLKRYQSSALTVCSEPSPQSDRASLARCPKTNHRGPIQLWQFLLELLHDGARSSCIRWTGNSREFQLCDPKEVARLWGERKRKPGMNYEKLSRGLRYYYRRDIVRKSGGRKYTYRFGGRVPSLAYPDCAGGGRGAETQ
The note with it: protein: recombinant; tags: N-terminal GST; dsDNA, one strand shown. The method, boiled down: as §1

Assay [17] deals with T11, ELF3 (Homo sapiens, UniProt P78545 1-371).
T11 sequence: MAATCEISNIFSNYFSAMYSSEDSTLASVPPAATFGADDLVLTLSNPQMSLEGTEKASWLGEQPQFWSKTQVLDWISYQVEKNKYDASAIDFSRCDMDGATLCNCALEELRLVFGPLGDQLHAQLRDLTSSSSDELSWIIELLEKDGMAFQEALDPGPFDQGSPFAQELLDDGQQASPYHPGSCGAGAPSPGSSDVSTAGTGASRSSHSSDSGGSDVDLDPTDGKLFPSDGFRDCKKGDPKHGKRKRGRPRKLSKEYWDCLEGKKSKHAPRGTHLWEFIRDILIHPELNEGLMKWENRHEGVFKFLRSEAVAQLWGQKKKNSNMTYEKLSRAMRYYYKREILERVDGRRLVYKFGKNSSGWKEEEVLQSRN
The note with it: protein: recombinant; tags: N-terminal GST; dsDNA, one strand shown. The method in brief:
as §1

For assay [18], the target named is CRX (Homo sapiens, UniProt O43186 1-299). The note with it: protein: recombinant; tags: N-terminal GST; dsDNA, one strand shown. The method, boiled down: as §1
CRX, sequence (O43186 whole entry): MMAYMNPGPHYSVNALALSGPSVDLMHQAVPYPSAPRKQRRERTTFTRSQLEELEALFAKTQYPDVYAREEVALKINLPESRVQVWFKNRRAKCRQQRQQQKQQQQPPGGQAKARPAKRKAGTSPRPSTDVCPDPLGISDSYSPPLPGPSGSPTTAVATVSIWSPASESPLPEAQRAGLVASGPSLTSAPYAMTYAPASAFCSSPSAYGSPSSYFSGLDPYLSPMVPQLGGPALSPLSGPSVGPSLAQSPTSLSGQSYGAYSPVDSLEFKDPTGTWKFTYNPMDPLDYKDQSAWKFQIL
For assay [19], the target named is ETV1 (Homo sapiens, UniProt P50549 1-477). To be noted: protein: recombinant; tags: N-terminal GST; dsDNA, one strand shown. The method, boiled down:
as §1

ELF4, sequence (Q99607 whole entry): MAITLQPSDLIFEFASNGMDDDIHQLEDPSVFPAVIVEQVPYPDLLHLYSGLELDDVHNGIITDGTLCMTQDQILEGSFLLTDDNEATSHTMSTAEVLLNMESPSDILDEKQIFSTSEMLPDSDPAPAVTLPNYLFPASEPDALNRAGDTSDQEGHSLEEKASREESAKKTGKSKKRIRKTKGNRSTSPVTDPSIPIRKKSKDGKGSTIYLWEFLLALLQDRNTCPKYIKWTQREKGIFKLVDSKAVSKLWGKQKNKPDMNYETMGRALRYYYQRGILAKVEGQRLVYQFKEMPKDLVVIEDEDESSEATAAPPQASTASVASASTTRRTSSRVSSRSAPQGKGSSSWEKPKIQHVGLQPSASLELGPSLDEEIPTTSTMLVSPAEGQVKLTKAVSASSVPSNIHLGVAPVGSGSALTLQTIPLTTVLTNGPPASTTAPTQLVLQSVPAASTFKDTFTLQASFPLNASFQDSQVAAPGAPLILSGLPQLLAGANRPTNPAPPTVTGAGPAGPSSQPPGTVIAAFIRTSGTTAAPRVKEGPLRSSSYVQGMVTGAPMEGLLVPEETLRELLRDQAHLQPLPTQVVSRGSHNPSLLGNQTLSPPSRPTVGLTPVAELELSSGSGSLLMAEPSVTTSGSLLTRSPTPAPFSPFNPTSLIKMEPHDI
SPIB, sequence (Q01892 whole entry): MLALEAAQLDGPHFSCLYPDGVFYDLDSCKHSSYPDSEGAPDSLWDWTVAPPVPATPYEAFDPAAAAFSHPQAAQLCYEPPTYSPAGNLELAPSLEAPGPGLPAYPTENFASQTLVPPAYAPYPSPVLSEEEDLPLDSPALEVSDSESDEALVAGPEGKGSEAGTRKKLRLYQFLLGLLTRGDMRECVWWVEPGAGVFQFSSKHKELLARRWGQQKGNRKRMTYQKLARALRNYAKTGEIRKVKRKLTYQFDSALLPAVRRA
ETV1, sequence (P50549 whole entry): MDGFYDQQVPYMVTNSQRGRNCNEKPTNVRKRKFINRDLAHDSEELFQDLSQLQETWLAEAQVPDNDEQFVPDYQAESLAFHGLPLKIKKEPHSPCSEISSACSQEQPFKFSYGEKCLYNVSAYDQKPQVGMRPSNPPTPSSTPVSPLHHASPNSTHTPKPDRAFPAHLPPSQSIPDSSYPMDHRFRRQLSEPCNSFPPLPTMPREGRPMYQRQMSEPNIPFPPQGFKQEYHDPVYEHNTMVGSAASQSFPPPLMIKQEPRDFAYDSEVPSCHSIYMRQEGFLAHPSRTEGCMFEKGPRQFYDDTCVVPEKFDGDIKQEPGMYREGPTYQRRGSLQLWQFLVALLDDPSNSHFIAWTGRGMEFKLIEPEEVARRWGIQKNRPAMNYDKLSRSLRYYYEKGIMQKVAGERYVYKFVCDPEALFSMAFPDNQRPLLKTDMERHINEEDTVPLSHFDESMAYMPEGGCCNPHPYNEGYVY

CTTACA: the binding signal was 1.28 fold enrichment (6-mer frequency, TF over GST control) in [1]; 1.3 fold enrichment (6-mer frequency, TF over GST control) in assay [2]; 1.32 fold enrichment (6-mer frequency, TF over GST control) in [3]; 1.21 fold enrichment (6-mer frequency, TF over GST control) in [4]; 1.24 fold enrichment (6-mer frequency, TF over GST control) in assay [5]; 1.33 fold enrichment (6-mer frequency, TF over GST control) in assay [6]. The binding signal is 1.22 fold enrichment (6-mer frequency, TF over GST control) in assay [7]; 1.21 fold enrichment (6-mer frequency, TF over GST control) in [8]; 1.24 fold enrichment (6-mer frequency, TF over GST control) in assay [9]; 1.18 fold enrichment (6-mer frequency, TF over GST control) in [10]; 1.31 fold enrichment (6-mer frequency, TF over GST control) in [11]; 1.31 fold enrichment (6-mer frequency, TF over GST control) in assay [12]. In addition, the binding signal in assay [13] is 1.27 fold enrichment (6-mer frequency, TF over GST control); in assay [14] it was 1.25 fold enrichment (6-mer frequency, TF over GST control); in [15], 1.3 fold enrichment (6-mer frequency, TF over GST control); in assay [16] it was 1.28 fold enrichment (6-mer frequency, TF over GST control); in assay [17] it was 1.41 fold enrichment (6-mer frequency, TF over GST control); in [18] it was 1.6 fold enrichment (6-mer frequency, TF over GST control). In addition, the binding signal in assay [19] was 1.24 fold enrichment (6-mer frequency, TF over GST control).
